Assay results: PubChem BioAssay AID652042 (Broad Institute, 2013)
About 350 (32%) of roughly 1,100 compounds were called active. These entries were drawn from the full list. Entries with a potency or affinity are not part of this list. A number with no mark means an inactive call. The rule behind the calls is not given here.

Assay: CEM21 lymphoblast cell cytotoxicity, dose response, cytotoxicity control for viral fusion inhibitor project, CellTiter-Glo luminescence, cherry-picked (AID 652042)
Settings: CEM21 cells viability, CellTiter-Glo ATP luminescence, 24 h; series mostly up to 35 µM; activity change, negative = cytotoxicity: at the top concentration

In order of rising “activity change, negative = cytotoxicity” value:
1. COc1ccc(OCC(=O)Nc2ccccc2N2CCCCC2)cc1  -36.7%
2. Cc1ccc(OCCN2CCN(c3ncnc4sc(C)c(C)c34)CC2)cc1  -27.5%
3. CCc1ccc(-c2nc(CN3CCC(C(=O)NCCc4ccc(OC)c(OC)c4)CC3)c(C)o2)cc1  -24.4%
4. Cn1c(CN2CCCCC2)nc2cc(NC(=O)c3ccc(Cl)cc3)ccc21  -23.7%
5. COc1cc(C(=O)N2CCN(c3ncnc4sc(C)c(C)c34)CC2)cc(OC)c1OC  -21.1%
6. Cc1ccc(CSCCNC(=O)c2ccc(Cl)c(S(=O)(=O)N3CCOCC3)c2)cc1  -18.7%
7. CCOC(=O)c1c(CSc2ccccc2)oc2cc(Br)c(O)c(CN(C)C)c12  -17.8%
8. O=C(Nc1ccc(Oc2ccccc2)cc1)c1csc([C@H]2C[C@H](O)[C@@H](CO)O2)n1  -16.4%
9. O=C(Nc1ccc(N2CCN(C(=O)c3ccccc3)CC2)c(Cl)c1)c1cccnc1  -16.1%
10. CO[C@@H]1CN(C)C(=O)c2cc(NC(=O)Nc3ccc(Cl)cc3)ccc2OC[C@H](C)N(C)C[C@H]1C  -16%
11. CN1CC(c2ccccc2)C2(COc3ccccc3C2=O)C12C(=O)Nc1ccccc12 (stereo unspecified)  -15.8%
12. O=C(c1ccc(Cl)s1)N1CCN(c2nc3ccccc3s2)CC1  -12.8%
13. Cc1oc(-c2ccccc2F)nc1CN1CCC(C(=O)NCCC2=CCCCC2)CC1  -12.8%
14. COc1ccc(OC)c(-c2cc(C(=O)Nc3c(C)nn(Cc4ccc(Cl)cc4)c3C)no2)c1  -11.3%
15. CCN1C(=O)[C@H]2[C@@H](c3ccc(C)cc3)N3C(=O)N(c4ccc(C(F)(F)F)cc4)C(=O)[C@@]3(CC(C)C)[C@H]2C1=O  -11.3%
16. O=C(CCCn1c(=S)[nH]c2cc3c(cc2c1=O)OCO3)N1CCN(c2ccc(Cl)cc2)CC1  -10.7%
17. CC1(C(=O)NCc2ccc3c(c2)OCO3)CCN1Cc1csc2ccccc12 (stereo unspecified)  -10.1%
18. Cc1ccc2cc(C#N)c(NCCNC(=O)C3CC3)nc2c1C  -7.75%
19. CCN(C[C@H]1N[C@@](C)(C(=O)OC)[C@H]2C(=O)N(Cc3ccccc3)C(=O)[C@@H]12)C(=O)c1ccc(C(C)(C)C)cc1  -7.41%
20. c1csc(CNc2ncnc3sccc23)c1  -7.21%
21. COc1ccc(CCC(C)NCc2cc(OC)cc(OC)c2)cc1 (stereo unspecified)  -6.55%
22. COc1ccc2[nH]c(=O)c(CN(Cc3nnnn3Cc3ccccc3)CC3CCCO3)cc2c1 (stereo unspecified)  -6.18%
23. COC(=O)[C@@]1(Cc2ccccc2)[C@H]2C(=O)N(Cc3ccccc3)C(=O)[C@H]2[C@H]2CN=C(SCc3ccc(C#N)cc3)N21  -6.15%
24. CCOc1c(C)cnc2c1c(=O)n(Cc1ccc(Cl)cc1)c(=O)n2C  -4.47%
25. Cc1nc2sc(C(c3ccco3)N3CCC(Cc4ccccc4)CC3)c(O)n2n1 (stereo unspecified)  -4.26%
26. CC1CCN(C(=O)c2ncn3c2C(=O)NC[C@@H]3C)CC1  -3.77%
27. CC[C@@]1(C(=O)OC)N[C@H](CN(C)C(=O)Nc2ccc(F)cc2)[C@@H]2C(=O)N(Cc3ccccc3)C(=O)[C@@H]21  -3.66%
28. COc1ccc(OCC(=O)Nc2cc(-c3nn(C)c(=O)c4ccccc34)ccc2OC)cc1  -3.59%
29. CCOc1ccc(NC2c3ccccc3C(=O)N2Cc2ccco2)cc1 (stereo unspecified)  -2.14%
30. Cc1ccc(NS(=O)(=O)c2cc(C(=O)N(C)C3CCN(C)CC3)ccc2Cl)cc1Cl  -1.93%
31. COc1ccccc1S(=O)(=O)n1cc(Cc2ccccc2)c(N)n1  -1.81%
32. CCCc1cc(C(=O)NCc2ccc(OC)cc2)no1  -1.74%
33. S=c1[nH]cc(-c2ccccc2)n1-c1cccc(Cl)c1  -0.899%
34. CC(=O)C1=C(C)NC(=S)NC1c1ccccc1 (stereo unspecified)  -0.735%
35. O=C(CN1C(=O)c2ccccc2S1(=O)=O)c1ccc2c(c1)OCCCO2  -0.421%
36. O=C(NCC(=O)N1CCN(c2ncccn2)CC1)c1ccccc1OC(F)F  -0.419%
37. CC1CCc2c(sc3ncnc(N4CCOCC4)c23)C1 (stereo unspecified)  -0.353%
38. C[C@H]1CNC(=O)c2c(C(=O)N3CCN(c4ccccc4)CC3)ncn21  -0.09%
39. COc1ccc(S(=O)(=O)Nc2ccc3c(c2)CC(=O)N([C@@H](C)CO)C[C@H](C)[C@H](CN(C)S(=O)(=O)c2cccs2)O3)cc1  0.186%
40. CCN(CC(=O)Nc1cc(Cl)ccc1C)C(=O)c1ccc(=O)n(Cc2ccccc2)n1  0.209%
41. COc1ccc([C@@H]2[C@@H]3C(=O)N(C(C)(C)C)C(=O)[C@@H]3[C@]3(CC(C)C)C(=O)N(c4ccc(C(F)(F)F)cc4)C(=O)N23)cc1  0.418%
42. COc1ccc(Cl)cc1NC(=O)Nc1cnccn1  0.955%
43. CCC(C)(C)NC(=O)C(c1ccccc1F)N(Cc1ccco1)C(=O)c1csnn1 (stereo unspecified)  1.6%
44. CN(C)C(=O)C[C@H]1C[C@@H]2c3cc(NC(=O)NC4CCCCC4)ccc3O[C@@H]2[C@H](CO)O1  4.2%

In order of rising activity change, negative = cytotoxicity:
1. CC1CN(S(=O)(=O)c2cc(C(=O)NCCC3=CCCCC3)ccc2Cl)CC(C)O1 (stereo unspecified)  -1.11% [at 8 µM]
2. c1ccc2c(c1)ncn2CCCCOc1ccc2c(c1)CCC2  1.14% [at 8 µM]
